Test results: PubChem BioAssay (NCATS)
Inconclusive results are not listed. Activity calls are given as the source filed them. The call rests on the fitted dose curve; in most records, active means well fitted curve in the direction sought with a large enough effect; inconclusive means small, poorly fitted or top-dose-only effect, or another doubt; inactive means no such curve, though single readings can be large; an effect the other way counts as inactive or inconclusive.

Key:
[1] = tested on: HACAT; assay: qHTS assay to identify novel small-molecules to repurpose for Merkel cell carcinoma treatment (AID 1296009); settings: MCC and control cell lines, CellTiter-Glo viability, 72 h; at 44.8 µM (top of the series) unless noted; further: nearly all actives have a fitted effect of over 60% in size
How it was run: (§1)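 qHTS format: cells treated with library compounds in DMSO across 8 (NPC) or 11 (MIPE) concentrations. Readout after 72 hr at 37 degree celsius was CellTiter-Glo luminescence.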

[2] = tested on: C33A; assay: Primary qHTS to identify gynecologic anti-cancer compounds using libraries of approved drugs and bioactive compounds (AID 1345084); settings: Gynecologic cancer cell panel viability, ATPlite luminescence, 48 h; series mostly up to 57.5 µM; further: on the % scale 0 is the no-effect control and ±100 the full control effect; nearly all actives have a fitted effect of over 55% in size
How it was run: (§2)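 Cell viability after 48 h drug treatment, ATPlite luminescence readout; five doses.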

[3] = tested on: CAOV3; assay: as above; settings: Gynecologic cancer cell panel viability, ATPlite luminescence, 48 h; series mostly up to 57.5 µM
How it was run: as §2

[4] = tested on: CASKI; assay: as above; settings: Gynecologic cancer cell panel viability, ATPlite luminescence, 48 h; series mostly up to 57.5 µM
How it was run: as §2

[5] = tested on: Es-2; assay: as above; settings: Gynecologic cancer cell panel viability, ATPlite luminescence, 48 h; series mostly up to 57.5 µM
How it was run: as §2

[6] = tested on: HeLa; assay: as above; settings: Gynecologic cancer cell panel viability, ATPlite luminescence, 48 h; series mostly up to 57.5 µM
How it was run: as §2

[7] = tested on: Hek293T; assay: as above; settings: Gynecologic cancer cell panel viability, ATPlite luminescence, 48 h, control line for the selectivity index; series mostly up to 57.5 µM
How it was run: as §2

[8] = tested on: JEG-3; assay: as above; settings: Gynecologic cancer cell panel viability, ATPlite luminescence, 48 h; series mostly up to 57.5 µM
How it was run: as §2

[9] = tested on: HEK293T; assay: qHTS assay to identify novel small-molecules to repurpose for Merkel cell carcinoma treatment (AID 1296009); settings: MCC and control cell lines, CellTiter-Glo viability, 72 h; at 44.8 µM (top of the series) unless noted; further: nearly all actives have a fitted effect of over 60% in size
How it was run: as §1

COc1ccc(NC(=O)c2ccc(-c3ccc(C(N)=O)cc3C)cc2)cc1N1CCN(C)CC1
inactive: outcome [1] | Potency [2] | Potency [3] | outcome [4] | Potency [5] | Potency [6] | Potency [7] | Potency [8]

Cc1[nH]c2ccccc2c1CC(=O)N[C@@H](Cc1ccccc1)C(=O)N(C)c1ccccc1
inactive: outcome [1] | Potency [2] | outcome [4] | Potency [5] | Potency [6] | Potency [7] | Potency [8]

C=C1C(=O)O[C@@H]2/C=C(\C)CC/C=C(\C(=O)O[C@@H]3O[C@H](CO)[C@@H](O)[C@H](O)[C@H]3O)CC[C@@H]12
inactive: outcome [1] inactive [at 17.4 µM] | Potency [2] | Potency [3] | Potency [5] | Potency [6] | Potency [8]

Cc1ccccc1-n1nc(-c2c(-c3ccc(F)cc3)nn3c2NC[C@@H](CO)C3)ccc1=O
inactive: outcome [1] | Potency [2] | Potency [3] | outcome [4] | Potency [5] | Potency [7] | Potency [8]

COc1c2ccoc2nc2c(OC)c(O[C@@H]3O[C@@H](C)[C@H](O)[C@@H](O[C@@H]4O[C@H](CO)[C@@H](O)[C@H](O)[C@H]4O)[C@H]3OC(C)=O)ccc12
inactive: outcome [1] inactive [at 17.4 µM] | Potency [2] | Potency [3] | outcome [4] | Potency [5] | Potency [6] | Potency [7] | Potency [8]

CCC(C)/C=C(C)/C=C/C1=CC2=C(Cl)C(=O)C(C)(OC(C)=O)C(=O)C2=CN1C(CCCN=C(N)N)C(=O)O (stereo not drawn)
inactive: outcome [1] inactive [at 17.4 µM] | Potency [2] | Potency [3] | outcome [4] | Potency [5] | Potency [6] | Potency [8]

CCC(C)C(C(=O)O)N1Cc2c(OCC=C(C)C)c(C)c(OC)c(C(=O)O)c2C1=O (stereo not drawn)
inactive: outcome [1] inactive [at 17.4 µM] | Potency [2] | Potency [3] | outcome [4] | Potency [5] | Potency [6] | Potency [7] | Potency [8]

C/C=C(/C)C(=O)OC1C2OC2C2(CO2)C2C3OC(=O)C(C)C3CCC12C (stereo not drawn)
inactive: outcome [9] | Potency [2] | Potency [3] | outcome [4] | Potency [5] | Potency [6] | Potency [7] | Potency [8]

O=C(CCCCC1CCCCC1)N1CCC(c2cnc[nH]2)CC1
inactive: outcome [1] | Potency [3] | outcome [4] | Potency [5] | Potency [6] | Potency [8]

C=C[C@@](C)(CCC=C(C)C)O[C@@H]1O[C@H](CO[C@@H]2OC[C@H](O)[C@H](O)[C@H]2O)[C@@H](O)[C@H](O)[C@H]1O
inactive: outcome [9] inactive [at 17.4 µM] | Potency [2] | Potency [3] | outcome [4] | Potency [5] | Potency [6] | Potency [7] | Potency [8]

CC1(C)CC[C@]2(C(=O)O[C@@H]3O[C@H](CO)[C@@H](O)[C@H](O)[C@H]3O)CC[C@]3(C)C(=CCC4[C@@]5(C)CC[C@H](O[C@@H]6O[C@H](C(=O)O)[C@@H](O[C@@H]7O[C@H](CO)[C@@H](O)[C@H](O)[C@H]7O)[C@H](O)[C@H]6O)C(C)(C)C5CC[C@]43C)C2C1 (stereo partly drawn)
inactive: outcome [1] inactive [at 9.27 µM] | activity change, negative = cytotoxicity [2] -1.25% [at 11.6 µM] | activity change, negative = cytotoxicity [4] 0.127% [at 11.6 µM] | activity change, negative = cytotoxicity [5] -4.47% [at 11.6 µM] | activity change, negative = cytotoxicity [6] 6.83% [at 11.6 µM] | activity change, negative = cytotoxicity [7] 3.96% [at 11.6 µM] | activity change, negative = cytotoxicity [8] -0.8% [at 11.6 µM]

C=C1[C@H](OC(C)=O)[C@H]2[C@@H](OC(=O)c3ccccc3)[C@@H](C)C[C@]2(O)[C@@H](OC(C)=O)[C@H](C)/C=C/C(C)(C)C(=O)[C@H](OC(C)=O)[C@H]1OC(C)=O
inactive: outcome [1] inactive [at 17.4 µM] | Potency [3] | Potency [5] | Potency [6] | Potency [7] | Potency [8]

C/C(CO)=C1/CCC23COC(C2)C(O)(C(=O)O)CCC13 (stereo not drawn)
inactive: outcome [9] | Potency [2] | Potency [3] | outcome [4] | Potency [5] | Potency [6] | Potency [7] | Potency [8]

CC1=C2CC(=O)C(C)CC/C=C(\C)CC2OC1=O (stereo not drawn)
inactive: outcome [1] | Potency [3] | outcome [4] | Potency [5] | Potency [6] | Potency [7] | Potency [8]

CC1=CCC(O)C2(C)CCC3C(C)C(=O)OC3C12 (stereo not drawn)
inactive: outcome [1] | Potency [3] | outcome [4] | Potency [5] | Potency [6] | Potency [7] | Potency [8]

C[C@@H]1C(=O)O[C@H](C)[C@H]1C[C@@H](O)[C@](C)(O)[C@H]1CC[C@@]2(O)C3=CC(=O)[C@@H]4C[C@@H](O)[C@@H](O)C[C@]4(C)C3CC[C@]12C (stereo partly drawn)
inactive: outcome [9] inactive [at 17.4 µM] | Potency [2] | Potency [3] | outcome [4] | Potency [5] | Potency [6] | Potency [7] | Potency [8]

CSCC1OC(n2cnc3c(N)ncnc32)C(O)C1O (stereo not drawn)
inactive: outcome [9] | Potency [2] | Potency [3] | outcome [4] | Potency [5] | Potency [6] | Potency [7] | Potency [8]

C=C[C@H]1[C@H](O[C@@H]2O[C@H](CO)[C@@H](O)[C@H](O)[C@H]2O)OC=C(C(=O)OC)[C@H]1CCO
inactive: outcome [1] | Potency [2] | outcome [4] | Potency [5] | Potency [6] | Potency [7] | Potency [8]

O=C(O[C@@H]1O[C@H](CO)[C@@H](O)[C@H](O)[C@H]1O)c1ccccc1
inactive: outcome [9] | Potency [2] | Potency [3] | outcome [4] | Potency [5] | Potency [6] | Potency [7] | Potency [8]

COc1cccc(CNc2ccc(S(=O)(=O)Nc3nc4ccccc4s3)cc2)c1O
inactive: outcome [9] | Potency [2] | Potency [3] | outcome [4] | Potency [5] | Potency [6] | Potency [7] | Potency [8]

O=C(OC[C@H]1O[C@H](O[C@H]2CO[C@H](CO)[C@@H](O)[C@@H]2O)[C@H](O)[C@@H](O)[C@H]1O)c1ccccc1
inactive: outcome [9] inactive [at 17.4 µM] | Potency [2] | Potency [3] | outcome [4] | Potency [5] | Potency [6] | Potency [7] | Potency [8]

COc1c(O[C@@H]2O[C@H](CO)[C@@H](O)[C@H](O)[C@H]2O)c(CCC(=O)O)cc2ccoc12
inactive: outcome [1] | Potency [3] | outcome [4] | Potency [5] | Potency [6] | Potency [7]

CC1(C)C=Cc2c(ccc3c2N=C2C(C)(C)[C@@H]4C[C@]56CCCN5C(=O)[C@@]4(C[C@]23O)NC6=O)O1
inactive: outcome [9] inactive [at 17.4 µM] | Potency [2] | Potency [3] | outcome [4] | Potency [5] | Potency [6] | Potency [7] | Potency [8]

C/C=C/C=C/C=C/C(=O)O[C@@H]1[C@@H](OC)C2=C(C(=O)N(C(CCC(=O)O)C(=O)O)C2)[C@@]2(C)CCCC(C)(C)[C@H]12 (stereo partly drawn)
inactive: outcome [9] inactive [at 17.4 µM] | Potency [2] | Potency [3] | outcome [4] | Potency [5] | Potency [6] | Potency [7] | Potency [8]

C=CC(C)(CC/C=C(\C)C(=O)OC)OC1OC(COC(=O)CC(C)(O)CC(=O)O)C(O)C(O)C1O (stereo not drawn)
inactive: outcome [9] inactive [at 17.4 µM] | Potency [2] | Potency [3] | outcome [4] | Potency [5] | Potency [6] | Potency [7] | Potency [8]

C[C@]12CC/C(=N\OCC(=O)O)C=C1CC[C@@H]1[C@@H]2[C@@H](O)C[C@@]2(C)[C@H]1CC[C@]2(O)C(=O)CO
inactive: outcome [9] | Potency [2] | Potency [3] | outcome [4] | Potency [5] | Potency [6] | Potency [7] | Potency [8]

O=C1C[C@@]2(C(=O)N1)C(=O)N(Cc1ccc(Br)cc1F)C(=O)c1cccn12
inactive: outcome [9] | Potency [2] | Potency [3] | outcome [4] | Potency [5] | Potency [6] | Potency [7] | Potency [8]

O=C(O)c1ccnc(-c2cc(C(=O)NCCc3ccccc3)ccn2)c1
inactive: outcome [1] | Potency [3] | outcome [4] | Potency [5] | Potency [6] | Potency [7] | Potency [8]
